Most compounds without a hit are left out; they make up all but 5.7% or so of the library.
B2AR arrestin = agonists driving beta-arrestin recruitment to human beta2-adrenergic receptor | P07550 | AID 492947 | beta-arrestin recruitment to beta2AR, cell-based reporter | 330,000 tested, 0.02% active | Potency, µM (titrated, usually from 46.1 µM), usual class: activators; note: nearly all actives have a fitted effect of over 65% in size
RORg inh = ROR gamma (mouse) transcription inhibition. Potency, µM (series often up to 53.6 µM), actives largely listed as inhibitors. 310,000 tested, 5.4% active. AID 2551. P51450. Drosophila S2 Gal4-RORgamma UAS-luciferase reporter, 20 h; note: nearly all actives have a fitted effect of over 60% in size
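Drosophila Schneider cells stably carrying a metallothionein-driven Gal4 DBD–ROR gamma fusion and a UAS-Photinus luciferase reporter were exposed to compound for 1 hr, then induced with copper sulfate (700 uM final) for 20 hr at ambient temperature before luminescence reading.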
NPSR antagonist = antagonists of human neuropeptide S receptor cAMP signaling; Q6W5P4; 220,000 tested, 1% active; Potency, µM (highest dose often 38.3 µM), hits mostly inhibitors; CHO-NPSR cells, cAMP TR-FRET, antagonist mode; note: nearly all actives have a fitted effect of over 50% in size
Target sequence (Q6W5P4 whole entry, looked up): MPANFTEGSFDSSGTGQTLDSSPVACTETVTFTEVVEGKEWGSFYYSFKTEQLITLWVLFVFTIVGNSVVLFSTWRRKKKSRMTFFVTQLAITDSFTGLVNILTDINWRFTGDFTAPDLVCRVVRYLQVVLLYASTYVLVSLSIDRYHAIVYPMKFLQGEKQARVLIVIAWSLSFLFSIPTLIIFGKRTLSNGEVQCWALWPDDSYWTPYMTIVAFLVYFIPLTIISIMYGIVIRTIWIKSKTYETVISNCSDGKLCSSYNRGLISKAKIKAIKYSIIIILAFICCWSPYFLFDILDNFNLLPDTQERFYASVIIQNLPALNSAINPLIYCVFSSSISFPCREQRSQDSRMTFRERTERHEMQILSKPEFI
VP16 counter = inhibits Gal4-VP16 luciferase reporter, ROR gamma counter-screen. Drosophila S2 Gal4-VP16 UAS-luciferase, luminescence, 20 h. Potency, µM (titrated, usually from 53.6 µM), hits mostly inhibitors. 310,000 tested, 3.5% active. AID 2546;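 note: Gal4-VP16 expression switched on by copper sulfate through the metallothionein promoter; nearly all actives have a fitted effect of over 50% in size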
A number is an active result; i = inactive; ? = inconclusive; nt = not tested or not shown; [ ] = another dose, or the depositor's remark. Calls come from the whole dose curve; as a rule, active = well fitted curve in the direction sought with a large enough effect; inconclusive = small, poorly fitted or top-dose-only effect, or another doubt; inactive = no such curve, though single readings can be large; an effect the other way counts as inactive or inconclusive.

SMILES	B2AR arrestin	RORg inh	NPSR antagonist	VP16 counter
O=[N+]([O-])c1cccc(NC(=S)Nc2nc(-c3ccc(Cl)cc3Cl)cs2)c1	i	2µM	nt	3.2µM
Cc1ccc(C)c(-c2nc3ccc(N)cc3[nH]2)c1	i	i	i	i
COc1ccc(Cc2nc3ccc(C(=O)N4C[C@@H](C)O[C@@H](C)C4)cc3o2)cc1OC	i	?	nt	?
Cc1ccc2nc(/C=C/c3cccc(F)c3)ccc2c1	i	10µM	i	i
c1ccc2[nH]c(-c3ccncc3)nc2c1	i	i	i	i
Cc1[nH]c2ccccc2c1CCN(Cc1cccs1)C(=S)Nc1ccccc1	i	5.62µM	i	i
C=C1CCc2c([nH]c3ccc(OCC(C)C)cc23)C1=O	i	14.1µM	nt	?
CN1CCN(CCCNCc2cn(CCC#N)c3ccccc23)CC1	i	i	nt	i
CCCCN1C(=S)NC[C@@H]1Cc1ccc(O)cc1	i	i	i	i
CCOC(=O)COc1ccc(S(=O)(=O)NCc2ccncc2)cc1	i	?	i	11µM
COc1ccc2nc(NC(=O)c3cnccn3)sc2c1	i	?	i	10µM
CCCCn1c(N)c(N(CC(C)C)C(=O)c2cc(-c3ccc(F)cc3)nc3ccccc23)c(=O)[nH]c1=O	i	nt	nt	nt
Cc1nc2ccccc2n1CC(=O)c1ccccc1	i	i	nt	i
C/C(=N\NC(=O)c1ccc(Br)cc1)C1C(=O)c2ccccc2C1=O	i	4µM	i	3.5µM
Cc1cc(C)n(-c2nc(C)nc(N)n2)n1	i	14µM	i	i
CCNc1ncc2ncc(=O)n(C)c2n1	nt	i	nt	i
C/C(=N\Nc1ncc(Cl)cc1Cl)c1ccc(C#N)cc1	i	?	i	i
CCc1c(C)c(C#N)c2nc3ccccc3n2c1-n1nc(C)cc1C	i	i	i	i
O=C(N/N=C/c1cn(-c2cccs2)nc1-c1ccccc1)c1ccc(O)cc1	i	?	i	18µM
COc1ccc(N2CCN(C(=S)Nc3ccc(OC)cc3OC)CC2)cc1	i	i[1.91 µM]	nt	i
Cc1cccnc1NC(=S)NCc1ccco1	?	2µM	i	?
N/C(=N\OC(=O)c1ccc(Cl)cc1)c1ccn[nH]1	i	14µM	nt	?
Cc1ccc(S(=O)(=O)/N=C(\N)Nc2nc(C)c3cc(C)ccc3n2)cc1	i	i	i	i
COc1ccc(S(=O)(=O)NCCC(=O)N2CCCN(C)CC2)cc1	i	nt	nt	nt
CC(C)C1Oc2cc3oc(=O)ccc3cc2C1=O (stereo not drawn)	i	i	i	i
SMILES	B2AR arrestin	RORg inh	NPSR antagonist	VP16 counter
COCCn1c(C)cc(C(=O)COC(=O)c2ccc[nH]c2=O)c1C	i	4.47µM	i	3.55µM
CCOC(=O)c1c(NC(=O)C2=C(C)NC(=S)NC2c2ccc(C)cc2)sc(C)c1C (stereo not drawn)	i	2.8µM	i	3.5µM
CCOc1cc(NC(=S)NCCc2ccccc2)c(OCC)cc1NC(C)=O	i	11µM	i	i
CC(C)(C)NC[C@H](O)CSc1nc(-c2ccc(C(N)=O)s2)cs1	nt	i	nt	i
COc1ccc(/C=N/NC(=O)CSCC(=O)Nc2ccccc2)cc1	i	i	i[7.67 µM]	i
CSc1ccc(/C=C2/C(C)=C(CC(=O)O)c3cc(F)ccc32)cc1	nt	i	nt	i
CCN(CC)C(=O)c1sc(NC(=O)Cc2ccc(OC)cc2)c(C#N)c1C	i	i	i	i
COc1ccc(C)cc1Nc1n[n+](-c2ccccc2)c(-c2ccc(N(C)C)cc2)s1	i	11.2µM	nt	5.62µM
COC(=O)CCN(Cc1ccco1)S(=O)(=O)c1ccc(F)cc1Br	nt	i	nt	i
COc1ccc(-c2cc(-c3cc(C)ccc3O)[nH]n2)cc1	i	3.98µM	i	?
O=C(Nc1nnc(-c2ccc(Br)cc2)o1)c1ccco1	i	nt	nt	nt
COc1cccc(S(=O)(=O)N2CCN(Cc3ccc4c(c3)OCO4)CC2)c1	i	i	nt	i
COc1cc(SC)ccc1C(=O)Nc1ncc(Cl)cc1Cl	i	i	i	?
CC(=O)OC(C(=O)c1ccccc1)c1ccccc1 (stereo not drawn)	nt	i	nt	i
CC(=O)OC[C@@H]1O[C@@H](O/N=C2/C[C@@H](O)[C@@H](O)[C@@H]3[C@@H]4C(=O)N(C(C)(C)C)C(=O)[C@H]4CC[C@H]23)[C@H](OC(C)=O)[C@H](OC(C)=O)[C@@H]1OC(C)=O	nt	i[10 µM]	nt	i[10 µM]
OC1(c2ccc(Cl)cc2)CN(c2ccccc2)C2=[N+]1CCS2 (stereo not drawn)	i	i	10µM	i
CN1CCN(C(=O)CCCN2C(=O)/C(=C/c3ccccc3)SC2=S)CC1	i	i	nt	i
COc1ccc(CN2CSC(=S)N(Cc3ccc(OC)cc3)C2)cc1	i	6.3µM	?	18µM
COc1ncc2nc(-c3cc(F)cc(F)c3)c(=O)n(CCC#N)c2n1	nt	i	nt	i
COc1ccc(N2CCC(CNC(=S)Nc3ccc(C)cc3C)C2)cc1 (stereo not drawn)	i	0.63µM	i	?
N#Cc1ccsc1NC(=O)COC(=O)CCCSc1nc2ccccc2s1	i	?	i	5.01µM
COc1cccc(/C=N/NC(=O)c2ccoc2C)c1O	i	0.0631µM	i	0.501µM
S=C1SCN(Cc2cccnc2)CN1Cc1cccnc1	i	0.63µM	?	5.6µM
Cc1[nH]c(=S)sc1Cc1ccc(Cl)c(Cl)c1	i	16µM	i	?
C=CCCCC	nt	i	nt	i
SMILES	B2AR arrestin	RORg inh	NPSR antagonist	VP16 counter
CCn1cc(C(=O)O)c(=O)c2cc(F)c(N/N=C/c3ccccc3[N+](=O)[O-])cc21	i	i	i	?
CCOc1cccc(C(=O)c2ccc(O)c(O)c2O)c1	nt	i	nt	i
CC1C2CC(C/C2=N/NC(=O)c2cccs2)C1(C)C (stereo not drawn)	i	?	i	2µM
Cc1ccc(NC(=O)c2nc[nH]c2C(=O)N2CCC(C)CC2)cc1	i	8.9µM	i	?
CC(NC(=O)Cc1ccc(F)cc1)c1ccc(F)cc1 (stereo not drawn)	i	?	i	i
CC1CCN(C(c2ccccc2)c2nnnn2C(C)(C)C)CC1 (stereo not drawn)	i	?	?	3.2µM
O=S(=O)(NC[C@@H]1CCC[C@H](CNS(=O)(=O)c2c(F)cccc2F)C1)c1ccc2c(c1)OCCO2	i	nt	nt	nt
FC(F)(F)c1ccccc1NC(=S)N1CCCCCC1	i	?	nt	i
COc1ccc(C(=O)OC/C(O)=C(\C#N)c2nc3ccccc3[nH]2)cc1S(=O)(=O)N1CCOCC1	i	13µM	i	i
Cc1ccc2c(c1)-n1c(nc3cc(Cl)ccc3c1=O)C(CC(C)C)NC2=O (stereo not drawn)	i	nt	nt	nt
COc1ccc(-c2cc(NCc3ccccn3)n3ncnc3n2)cc1	i	2.8µM	i	?
Cc1ccc2nc(N(CCCN(C)C)C(=O)c3sc4ccccc4c3Cl)sc2c1	i	?	?	i

Screens deposited in PubChem BioAssay by National Center for Advancing Translational Sciences (NCATS).
